The values below come from PubChem BioAssay (NCI).

Compounds without any hit were thinned out: in the full panel of roughly 83,000, 20% have a hit.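 96-well plates, one dose, 48 hours. Percent growth reported; active if below 10.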 A number with no mark means an inactive call. Active and inactive are the calls of the source.

The assay has as its system A549/ATCC NSCLC. Description: NCI-60 one-dose screen, 48 h (100 = growth as untreated, 0 = no growth, -100 = all killed). To be noted: 10 µM unless noted.
In the case of `CC(=O)O[C@H]1CC[C@]2(C)[C@H]3CC=C4[C@@H]5CC(C)(C)CC[C@]5(C(=O)OCC(COC(=O)C(Cl)Cl)(COC(=O)C(Cl)Cl)NC(=O)C(Cl)Cl)CC[C@@]4(C)[C@]3(C)CC[C@H]2C1(C)C`, the growth was 31.5%.

Consider `Clc1ccc(Cl)c(N=Cc2ccc3c(c2)OCO3)c1`, for which the growth is 96.9%.

Regarding `CCN(CC)c1ccc2c(cc1=O)[C@@H](NC(C)=O)CCc1cc(OC)c(OC)c(OC)c1-2`, the growth was 13.2%. With `COc1ccc(CNc2c3ccccc3nc3ccc(OC)cc23)cc1` the figure was 14.6%. As for `NC(=O)c1ccc[n+](Cc2ccccc2)c1`, the growth was 94.3%. With `N/N=C(\C(=N\N)c1ccccc1)c1ccccc1` the figure was 101%; with `CC1=C(O)C(=O)CC1`, 88.8%.

As for `CCN(CC)CCCC(C)Nc1ccnc2ccc(Oc3ccccc3)cc12` (centres undefined), the growth was 81.6%. To `COc1cc2ncnc(Nc3ccc(S(=O)(=O)Nc4nccs4)cc3)c2cc1OCCCN1CCOCC1` belongs 103%; to `CC(=O)Cc1ccccn1`, 104%; to `CC1OC(n2c3ccccc3c3c4c(c5c6ccccc6[nH]c5c32)C(=O)N(CCN[C@H]2CCC[C@@H]2N)C4=O)CC(O)C1O` (some centres undefined), 25.2%. With `O=C(C(=O)N1CCCC1)c1cn(CCCn2cc(C(=O)C(=O)N3CCCC3)c3cc(Br)ccc32)c2ccc(Br)cc12` the figure was 57.8%; with `CCCCCCCOc1cccc(/C=C2\N=C3SCCCN3C2=O)c1`, 91.8%; with `COc1ccc(NC(=O)c2sc3c(=O)[nH]c(C(F)(F)F)nc3c2C)cc1`, 95.2%. With `C=C[C@H]1CCC/C=C/[C@@H]2C[C@H](O)C[C@H]2[C@H](O)/C=C/C(=O)O1` the figure was 8.51% (active).

`C=CC(=O)N1CN(C(=O)C=C)CN(C(=O)C=C)C1`: the growth is 94.6%. To `CC(C)CCSc1nc(Nc2ccccc2)c(C#N)c(-c2ccc(F)cc2)n1` belongs 25.3%. With `COC(=O)c1ccc2c(c1)nc(-c1cc3ccccc3[nH]c1=O)n2-c1cc(C(C)(C)C)[nH]n1` the figure was 81.5%. To `O=C1NN(C(=O)c2ccccc2)C(c2ccc(Cl)c(Cl)c2)=C/C1=C\c1ccccc1[N+](=O)[O-]` belongs 14.4% [6.75 µM]; to `O=C(CCl)Nc1ccc2c(c1)C(=O)c1ccccc1C2=O`, 75.7%; to `CCOC(=O)C1C(=O)C=C(c2cc(OC)c(OC)c(OC)c2)CC1c1sc(N(C)Cc2ccccc2)nc1Cl` (centres undefined), 71.6%. For the compound `N/C(=N\OC(=O)c1ccccc1)C(C(=O)NOC(=O)c1ccccc1)C1CCCCC1` (centres undefined), the growth was 1.51% (active). To `C=C(C)[C@@H]1CC[C@]2(C(=O)O)CC[C@]3(C)[C@H](CC[C@@H]4[C@@]5(C)C[C@@H](CC#Cc6ccc(C(C)=O)s6)[C@H](O)C(C)(C)[C@@H]5CC[C@]43C)[C@@H]12` belongs 6.44% (active). With `CC(C)[C@@H]1C=C2CC[C@H]3[C@](C)(CN)CCC[C@]3(C)[C@H]2CC1` the figure was 95.5%; with `COc1ccc(-c2cc(-c3cn(-c4cccc(Cl)c4)nc3-c3ccc(OC)cc3)[nH]c(=S)n2)cc1`, 50.4%. To `CCN1CCN(Cc2ccc(NC(=O)Nc3ccc(-n4ccc5c(NC(=O)c6ccccc6)nccc54)cc3)cc2C(F)(F)F)CC1` belongs -62.8% (active).

Turning to `Clc1ccc(C2=NN[C@H](c3cn(-c4ccccc4)nc3-c3ccccc3)C2)cc1`, the growth is 46.5%. With `CC(C)CC1NC(=O)C(CC(C)C)N(CO)C1=O` (centres undefined) the figure was 102%.

On to `c1ccc(-c2ccc(-c3ccccc3)[nH]2)cc1`, for which the growth was 88.7%. Regarding `C=CCN(CC#N)CC=C`, the growth was 101%. To `COc1ccc2c(c1)sc1nc(-c3ccccc3)c(-c3cccc4ccccc34)n12` belongs 24.2%; to `CC(C)c1nc2ccccc2n1CC(=O)N/N=C/c1cccc(O)c1`, 97.5%; to `CCCCCCCC/C=C\CCCCCCCC(=O)OCCCCCC`, 90.6%. Consider `CCN(CC)c1ccc(/C=N/NC(=O)c2ccc(S(C)(=O)=O)cc2)c(O)c1`, for which the growth was 12.5%.

Regarding `CC(=O)CC(c1ccc([N+](=O)[O-])cc1)c1c(O)c2ccccc2oc1=O` (centres undefined), the growth is 95.7%. With `CC1CCCN(CCCCOc2ccc(-c3ccc(C#N)cc3)cc2)C1` (centres undefined) the figure was 60.2%. For `Cn1c(-c2ccccc2)cc(=O)n1-c1ccccc1`, the growth is 102%. For the compound `O=C(NCCN1CCCC1)n1cc(-c2ccncc2)c(-c2cc(O)cc(Cl)c2)n1`, the growth was 101%. For the compound `C(=Nc1ccc(-c2ccc(N=Cc3ccccc3)cc2)cc1)c1ccccc1`, the growth is 93.8%.
